Screening data deposited in PubChem BioAssay by several laboratories.
Hits are enriched below; roughly 2.3% of the tested compounds scored in any of these assays.
KLK7 zymogen act = proKLK7 zymogen activators, primary screen, biochemical, fluorescence intensity. Kallikrein-7 (Homo sapiens), P49862. purified proKLK7, EDANS-DABCYL substrate fluorescence; 100% is mature enzyme control, 0% vehicle. activation, % at 7 µM. hit rate 0.9% among 370,000;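 active = activation above the mean of all tested compounds plus 3 SD, computed per campaign excluding outliers beyond control limits, cut at about 13% in these data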
V-ATPase pH = regulators of yeast V-ATPase proton pumping, primary screen, pHLuorin cytosolic pH fluorescence | AID 504577, 2011 | S. cerevisiae | response, % at 10 µM | hit rate 0.37% among 350,000; in the data active = response mostly above about 7.3%, no sharp cut-off; inactive = mostly below about 5.4%; note: actives read high
ADAM17 inh = ADAM17 inhibitors, primary screen, biochemical, QFRET; recombinant ADAM17, EDANS/DABCYL FRET peptide cleavage; hit rate 0.83% among 370,000; inhibition, % at 6.95 µM;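 active = inhibition above the mean of compounds lying between control limits plus 3 SD, set per campaign, cut at about 8.5% in these data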;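 note: 0% = DMSO-only wells as the low control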
ADAM10 inh = human ADAM10 inhibitors, primary screen, biochemical, QFRET, HTS | recombinant ADAM10, EDANS/DABCYL FRET peptide cleavage, 3 h | inhibition, % at 7 µM | hit rate 0.62% among 370,000 | AID 720582, 2013;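 active = inhibition above a per-campaign cutoff equal to the mean of compounds falling between control-based bounds plus 3 SD, cut at about 20% in these data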;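 note: 0% = DMSO wells while the 100% control is not disclosed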
Target sequence (O14672 214-748 limits assumed): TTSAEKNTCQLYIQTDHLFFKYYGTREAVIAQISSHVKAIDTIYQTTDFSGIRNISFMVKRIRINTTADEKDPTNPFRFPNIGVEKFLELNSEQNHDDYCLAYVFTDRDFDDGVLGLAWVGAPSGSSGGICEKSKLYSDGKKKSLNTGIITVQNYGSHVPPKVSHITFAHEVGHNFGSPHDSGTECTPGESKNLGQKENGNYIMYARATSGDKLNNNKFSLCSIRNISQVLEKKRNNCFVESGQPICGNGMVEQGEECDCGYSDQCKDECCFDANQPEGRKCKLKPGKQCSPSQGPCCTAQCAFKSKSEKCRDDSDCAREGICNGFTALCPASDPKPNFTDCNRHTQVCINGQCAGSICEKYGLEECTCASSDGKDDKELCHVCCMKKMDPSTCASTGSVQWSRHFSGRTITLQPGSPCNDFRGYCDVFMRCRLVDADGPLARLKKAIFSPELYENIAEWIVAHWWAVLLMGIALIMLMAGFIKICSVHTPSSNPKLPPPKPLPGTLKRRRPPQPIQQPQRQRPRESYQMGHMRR
The depositor's hits bear a star; i = inactive; · = no result given.

SMILES	KLK7 zymogen act	V-ATPase pH	ADAM17 inh	ADAM10 inh
COCc1[nH]nc2c1C(c1cccc(C(F)(F)F)c1)N(c1ccc(OC)cc1)C2=O (stereo unspecified)	-0.1	·	-4.1	-3.2
O=C(COC(=O)c1ccccc1C(=O)c1ccccc1)Nc1ccc(SC(F)F)cc1	-0.5	4.0	9.0*	15.9
CCCN1C(=O)c2ccccc2NC1c1ccc(OC)cc1OC (stereo unspecified)	9.8	4.9	i	i
CC1CCN(C(=O)COC(=O)Cc2c[nH]c3ccccc23)CC1	0.1	13.1*	0.9	-9.8
O=C1c2sc3nc4ccccc4n3c2C(=O)N1c1ccccc1Cl	0.8	10.5*	-2.4	5.4
O=C(CSc1nnc(CNc2ccc(F)cc2)o1)N1c2ccccc2Sc2ccccc21	-0.7	1.7	8.4	24.1*
C[C@]12c3[nH]c4cc(-c5ccco5)ccc4c3CCN1C(=O)[C@@H](CC(=O)NCCc1ccccn1)C[C@@H]2C(=O)N1CCCCC1	177.7*	0.3	-158.9	i
O=C(CSC1=NNC(c2ccccn2)S1)Nc1cccc(Cl)c1 (stereo unspecified)	-0.7	3.1	5.1	22.0*
Cc1ccc(O)c(C(=O)c2cc(C#N)c(=O)n(-c3nccs3)c2)c1	17.2*	-0.7	-20.9	-51.7
O=C(CSc1nnc2ccc(-c3ccc(F)cc3)nn12)N1CCCC1	6.1	19.7*	-27.6	-75.8
Cc1cccc(OC[C@@H](O)CN2CCC(C(O)(c3ccccc3)c3ccccc3)CC2)c1	0.4	·	1.4	-7.4
COC(=O)C1=CC(=O)C=C(OC)[C@@]12Oc1cc(C)cc(OC)c1C2=O	1.8	·	-8.1	-15.4
Cc1ccc(NC(=O)Cc2ccc(F)cc2)c(S(=O)(=O)N2CCOCC2)c1	-0.2	·	-1.5	-4.5
Cc1ccc2oc(=O)c(/C=C(\O)C(C)(C)C)nc2c1	-0.2	-1.0	1.8	-7.1
CC1Cc2ccccc2N1C(=O)COC(=O)c1ccccc1NCCO (stereo unspecified)	11.7	-1.3	-473.6	i
COc1ccc(COCC(O)CN(Cc2ccco2)Cc2ccccc2O)cc1 (stereo unspecified)	-0.2	-0.7	0.3	2.5
Cc1ccc(NS(=O)(=O)c2cc(NC(=O)c3ccc4c(c3)NC(=O)CS4)ccc2C)c(C)c1	-0.6	-1.9	10.2*	25.8*
NC(=O)COC(=O)c1ccccc1SCC(=O)NC1CCCCCCC1	1.2	1.8	-4.8	-3.9
O=C1COc2ccccc2C(c2nnnn2-c2ccc3ccccc3c2)N1C1CC1 (stereo unspecified)	-0.2	·	-1.0	3.5
C[C@@H]1CN([C@H](C)CO)C(=O)c2cc(NC(=O)Nc3ccc(C(F)(F)F)cc3)ccc2O[C@H]1CN(C)S(=O)(=O)c1ccc(Cl)cc1	-0.8	-1.6	7.7	25.3*
CS(=O)(=O)N(CC(=O)NCCSC1CCCCC1)c1ccc2c(c1)OCO2	0.0	23.6*	1.6	10.0
OCC(O)C(O)CC1SCCS1 (stereo unspecified)	-0.6	13.1*	-3.9	-16.2
Nc1nc(SCc2ccc(F)cc2)ns1	0.4	24.4*	-2.4	-2.6
COc1cc(/C=N/NC(=O)c2nnn(-c3nonc3N)c2-c2cccs2)ccc1O	-0.1	4.8	2.5	7.8
CC1(C)CC(=O)N(CC(=O)N2CCN(c3ccc(F)cc3)CC2)c2ccccc2S1(=O)=O	0.7	·	0.3	-5.5
SMILES	KLK7 zymogen act	V-ATPase pH	ADAM17 inh	ADAM10 inh
O=C(NCc1ccccc1)[C@H]1CCCN1C(=O)[C@H]1CCCN1C(=O)c1ccc(F)cc1F	-0.3	·	0.2	-1.5
CCc1ccc(-n2ncc(Cl)c(Oc3ccc(OC)cc3)c2=O)cc1	·	·	1.1	7.0
CC(=O)N1CCN(C(=O)c2cc3c(s2)CCCC3)CC1	0.0	17.8*	-4.2	1.2
Cc1ccc2nc(Cl)c3nnnn3c2c1	·	10.0*	·	·
COC(=O)c1c(NC(=O)Cn2nc(C(F)F)cc2C(F)F)sc(C)c1C	-0.1	9.7	3.1	12.9
COC(=O)[C@]12C[C@H](CC(=O)NCc3cccc4ccccc34)C(=O)N(Cc3ccccc3)C1=C[C@H](COCc1ccccc1)O[C@@H]2C	0.7	·	0.2	13.5
Cc1ccc2nc(NC(=O)C3CCN(S(=O)(=O)c4cccs4)CC3)sc2c1	-0.2	1.5	5.7	21.3*
Cc1ccc(F)cc1C(=O)N1CCCC(c2nc(-c3cccs3)no2)C1 (stereo unspecified)	-0.5	·	3.2	-1.7
Cc1ccc(SCCNC(=O)CN(c2ccc3c(c2)OCO3)S(C)(=O)=O)cc1	0.3	-3.6	-2.8	-2.9
CCc1ccc2c(CN3CCN(S(=O)(=O)c4ccccc4F)CC3)cc(=O)oc2c1	1.7	-1.1	2.5	11.7
Cc1cc([N+](=O)[O-])nn1CC(=O)N/N=C/c1ccccc1F	-0.3	-2.9	-1.7	-10.1
CC1=Nn2c(nnc2-c2ccccc2F)SC1	0.1	15.4*	2.9	-1.3
COc1cccc(CN(C)C(=O)[C@H]2O[C@@H](n3cnc4c(=O)[nH]c(N)nc43)[C@H](O)[C@@H]2O)c1	-0.2	·	-2.3	-4.9
O=C1CCCc2oc3c(cc(NS(=O)(=O)c4ccc5c6c(cccc46)C(=O)N5)c4ccccc43)c21	26.3*	2.0	-15.5	-56.7
C#CCN(Cc1ccco1)C(=O)c1nnc2c3cc(OC)ccc3n(S(=O)(=O)c3ccc(OC)cc3)c2n1	-0.7	·	-10.6	-25.3
Cc1cccc(-c2cccc3c4c([nH]c23)[C@@H]2C[C@H](N(C)C(=O)c3ccccc3F)[C@H]([C@H](C)O)CN2CC4)c1	-0.1	·	-8.8	-30.3
COc1ccc([C@@H]2[C@@H]3C(=O)N(C(C)(C)C)C(=O)[C@@H]3[C@]3(Cc4ccccc4)C(=O)N(c4ccc(Br)cc4)C(=O)N23)cc1	·	-1.6	·	·
CCCC1CCC2(CC1)CCC2OC(=S)NCc1ccc(Cl)cc1 (stereo unspecified)	·	·	2.9	8.3
O=C1C=CC(=Nc2ccc3c(c2)C(=O)c2ccccc2-3)O1	0.1	-0.4	12.1*	10.7
Cc1oc(-c2cc3c(cc2Cl)OCO3)nc1CN1CCCC(C(=O)N2CCOCC2)C1 (stereo unspecified)	-0.8	15.7*	1.7	1.9
CO/N=C/c1ccc(N2CCN(C(=O)c3ccc(Cl)cc3Cl)CC2)c([N+](=O)[O-])c1	0.6	1.4	6.8	20.0*
Cc1ccc(Oc2coc3cc(OC(=O)c4cccs4)ccc3c2=O)cc1	45.5*	0.0	-56.5	-209.4
Cc1cc(C)c(C#N)c(SCc2ccccc2F)n1	-0.1	14.1*	0.9	8.8
O=C(Nc1cccc(Cl)c1)Nc1cc(S(=O)(=O)N2CCCCC2)ccc1Cl	0.0	-3.0	9.9*	21.6*
O=C(CSc1ccccc1)Nc1nc2ccccc2[nH]1	0.6	31.5*	0.1	3.8
CCCCC(CC)CN=C(N)NC(N)=NCCCCCCN=C(N)NC(N)=NCC(CC)CCCC (stereo unspecified)	·	84.3*	·	·
COc1cccc(-c2noc(CCCC(=O)Nc3ccc(C(N)=O)cc3)n2)c1	-0.5	17.3*	-3.1	0.3
Cc1ccc(S(=O)(=O)N2CCCC(C(=O)Nc3c(C)n(C)n(-c4ccccc4)c3=O)C2)cc1 (stereo unspecified)	-0.4	·	-0.1	0.5
